The values below come from PubChem BioAssay (EPA / NIEHS).

Activity calls are given as the source filed them. How the source made its calls: active means hit-call score of the fitted dose curve at least 0.9, where 1 is the maximum; inactive means score below 0.9.

What all share (conditions): mRNA level, 48 h; actives raise or lower the signal
Read-out in assay [1]: Cytochrome P450 7A1 (Homo sapiens) (UniProt P22680)
Briefly: LTEA_HepaRG_CYP7A1: Life Technologies and Expression Analysis (LTEA) Assay for Cytochrome P450 7A1 (CYP7A1) using HepaRG (AID 2283496). An outline of the steps: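 Using 0.5% DMSO as vehicle and baseline, chemicals were tested in duplicate over an 8-point range from 100 uM on HepaRG cells for 48 h; qRT-PCR signals were normalised to ACTB, GAPDH and POLR2A.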

Read-out in assay [2]: Glutathione S-Transferase (GSTA2), GSTA2 (gene 2939)
The assay can be described thus: LTEA_HepaRG_GSTA2: Life Technologies and Expression Analysis (LTEA) Assay for Glutathione S-Transferase (GSTA2) using HepaRG (AID 2283497). The gist of the method: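 qRT-PCR readout of GSTA2 transcript, normalized to three housekeeping genes, fitted bidirectionally against 0.5% DMSO baseline. Differentiated HepaRG cells received compound for 48 h at 8 concentrations (top 100 uM, half-log steps).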

Read-out in assay [3]: Glutamate-cysteine ligase catalytic (GCLC), GCLC (gene 2729)
The assay can be described thus: LTEA_HepaRG_GCLC: Life Technologies and Expression Analysis (LTEA) Assay for Glutamate-cysteine ligase catalytic (GCLC) using HepaRG (AID 2283498). An outline of the steps:
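HepaRG, 48 h exposure, 8-pt half-log series from 100 uM, 0.5% DMSO vehicle; TaqMan qRT-PCR for GCLC mRNA, housekeeping-normalized; bidirectional curve fit vs DMSO baseline.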

Read-out in assay [4]: growth arrest and DNA damage 45 (GADD45G), GADD45G (gene 10912)
The assay can be described thus: LTEA_HepaRG_GADD45G: Life Technologies and Expression Analysis (LTEA) Assay for growth arrest and DNA damage 45 (GADD45G) using HepaRG (AID 2283499). An outline of the steps: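 Human hepatic HepaRG line treated 48 h with chemicals (eight concentrations, half-log steps from 100 uM); transcript induction or repression of GADD45G scored by qRT-PCR versus DMSO vehicle.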

Read-out in assay [5]: Glutamate-cysteine ligase regulatory (GCLM), GCLM (gene 2730)
Briefly: LTEA_HepaRG_GCLM: Life Technologies and Expression Analysis (LTEA) Assay for Glutamate-cysteine ligase regulatory (GCLM) using HepaRG (AID 2283500). An outline of the steps:
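In this multiplexed HepaRG gene-expression assay, GCLM mRNA change after 48 h treatment (8 concentrations, max 100 uM) was scored against DMSO by bidirectional curve fitting.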

Read-out in assay [6]: Glutathione S-transferase M3 (GSTM3), GSTM3 (gene 2947)
The assay can be described thus: LTEA_HepaRG_GSTM3: Life Technologies and Expression Analysis (LTEA) Assay for Glutathione S-transferase M3 (GSTM3) using HepaRG (AID 2283501). The gist of the method: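 Changes in GSTM3 expression, an oxidative-stress marker, were scored by bidirectional curve fitting against 0.5% DMSO vehicle. Human HepaRG cultures received chemicals for 48 h in duplicate, highest concentration 100 uM with half-log dilutions.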

Read-out in assay [7]: Heat shock 70 kDa protein 1 (HSPA1A), gene 3303
The assay can be described thus: LTEA_HepaRG_HSPA1A: Life Technologies and Expression Analysis (LTEA) Assay for Heat shock 70 kDa protein 1 (HSPA1A) using HepaRG (AID 2283502). The gist of the method: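 An oxidative-stress marker readout: HepaRG cells treated 48 h in duplicate with an eight-point series (highest 100 uM) had HSPA1A mRNA quantified by TaqMan qRT-PCR. Activity was fitted in both directions using 0.5% DMSO as baseline.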

Read-out in assay [8]: Hypoxia-inducible factor 1-alpha (Homo sapiens) (UniProt Q16665)
The assay can be described thus: LTEA_HepaRG_HIF1A: Life Technologies and Expression Analysis (LTEA) Assay for Hypoxia-inducible factor 1 (HIF1A) Trancription factor using HepaRG (AID 2283503).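 Further: HIF1A transcript by TaqMan qRT-PCR normalized to ACTB GAPDH and POLR2A.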 An outline of the steps: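 Gain- or loss-of-signal HIF1A mRNA changes are fitted against a DMSO baseline. HepaRG cultures receive eight concentrations, highest 100 uM, for 48 h in serum-free induction medium with 0.5% DMSO.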

Read-out in assay [9]: 3-Hydroxy-3-Methylglutaryl-CoA Synthase 2 (HMGCS2), HMGCS2 (gene 3158)
The assay can be described thus: LTEA_HepaRG_HMGCS2: Life Technologies and Expression Analysis (LTEA) Assay for 3-Hydroxy-3-Methylglutaryl-CoA Synthase 2 (HMGCS2) using HepaRG (AID 2283504). An outline of the steps: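 Expression of HMGCS2 in human HepaRG liver cells is measured by qRT-PCR 48 h after dosing (highest 100 uM, half-log series, 0.5% DMSO). Values come from bidirectional concentration-response fitting with DMSO as baseline.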

Read-out in the next assay: HGF (gene 3082)
The assay can be described thus: LTEA_HepaRG_HGF: Life Technologies and Expression Analysis (LTEA) Assay for Hepatocyte Growth Facto (HGF) using HepaRG (AID 2283505). An outline of the steps: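 Gain or loss of HGF mRNA in human HepaRG liver cells after 48 h chemical exposure; eight concentrations up to 100 uM with 0.5% DMSO vehicle, quantified by TaqMan qRT-PCR.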

Hypoxia-inducible factor 1-alpha (Homo sapiens), sequence (Q16665 whole entry, looked up): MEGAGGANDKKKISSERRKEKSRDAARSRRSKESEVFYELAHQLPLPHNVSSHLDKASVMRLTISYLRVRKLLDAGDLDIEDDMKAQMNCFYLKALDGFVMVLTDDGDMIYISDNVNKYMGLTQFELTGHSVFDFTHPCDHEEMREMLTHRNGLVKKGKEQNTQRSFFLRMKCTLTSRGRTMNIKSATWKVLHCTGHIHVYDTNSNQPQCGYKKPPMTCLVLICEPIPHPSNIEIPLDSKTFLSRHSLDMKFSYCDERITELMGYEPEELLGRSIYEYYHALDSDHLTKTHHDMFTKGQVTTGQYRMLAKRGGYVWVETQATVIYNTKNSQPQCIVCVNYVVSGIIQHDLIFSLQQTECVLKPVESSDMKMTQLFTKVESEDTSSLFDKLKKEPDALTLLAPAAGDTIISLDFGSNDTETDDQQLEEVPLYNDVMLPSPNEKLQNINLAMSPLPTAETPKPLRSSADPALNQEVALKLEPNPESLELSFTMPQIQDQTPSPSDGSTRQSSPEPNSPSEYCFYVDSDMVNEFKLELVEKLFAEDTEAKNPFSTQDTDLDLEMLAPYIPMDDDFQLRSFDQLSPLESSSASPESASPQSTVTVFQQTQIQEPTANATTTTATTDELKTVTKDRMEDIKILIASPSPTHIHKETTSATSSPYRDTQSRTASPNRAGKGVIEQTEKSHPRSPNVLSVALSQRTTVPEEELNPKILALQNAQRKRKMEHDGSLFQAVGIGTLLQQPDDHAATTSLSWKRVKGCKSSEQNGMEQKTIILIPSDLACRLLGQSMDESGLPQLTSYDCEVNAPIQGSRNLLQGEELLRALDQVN

Consider `CCCCOC(=O)CC(CC(=O)OCCCC)(OC(C)=O)C(=O)OCCCC`, for which the result in assay [1], in assay [2], in [3], in assay [4], in assay [5] and in assay [6] was inactive. Moreover, the result (in assay [7]; in assay [8]; in assay [9]; with HGF (gene 3082)) was inactive.

Regarding `COc1cccc([C@H](O)C2CCN(CCc3ccc(F)cc3)CC2)c1OC`, the call in [1], in [2], in [3], in assay [5], in [7] and in assay [8] was inactive. Moreover, the result (in [9]; with HGF (gene 3082)) was inactive. The AC50 (commonly the midpoint of the concentration-response curve, whichever way the signal moves) in assay [4] is 69.1 µM (active); in assay [6] it was 72.9 µM (active).

For the compound `Oc1ccccc1`, the outcome in [1], in assay [2], in assay [3], in assay [4], in [5] and in [6] was inactive. For the same compound, the result (in [7]; in assay [8]; in [9]; with HGF (gene 3082)) was inactive.

Consider `Cc1ccc(C(C)C)cc1`, for which the outcome in assay [1], in [2], in assay [3], in assay [4], in assay [5] and in assay [6] was inactive. For the same compound, the call (in assay [7]; in assay [8]; in [9]; with HGF (gene 3082)) was inactive.

Regarding `OCCO`, the result in [2], in [3], in assay [4], in assay [5], in assay [6] and in assay [7] was inactive. Besides, the compound was called inactive (in assay [8]; in [9]; with HGF (gene 3082)).

In the case of `CCCCCCCCCCCCO`, the compound was classed as inactive in assay [2], in [3], in [4], in [5], in assay [6] and in assay [7]. The compound was classed as inactive (in assay [8]; in assay [9]; with HGF (gene 3082)).

As to `NC(=O)c1nc(-c2cccc(-c3cc(F)ccc3OCC(F)(F)C(F)(F)F)c2)n[nH]1`, the outcome in assay [1], in assay [2], in assay [3], in assay [4], in [5] and in [6] was inactive. Further, the AC50 in assay [8] was 87.2 µM (active); in assay [9] it was 50 µM (active); in the assay with HGF (gene 3082), 77.2 µM (active).

In the case of `CCCCCCCCOC(=O)c1cc(O)c(O)c(O)c1`, the result in assay [1], in assay [2], in assay [3], in [4], in assay [5] and in assay [6] was inactive. Further, the outcome (in [7]; in [8]; in assay [9]; with HGF (gene 3082)) was inactive.

`O=C(Nc1ccc(Cl)cc1)Nc1ccc(Cl)c(Cl)c1`: the AC50 is 26 µM (active) in [1]; 27.2 µM (active) in assay [2]; 22.8 µM (active) in [4]; 29.1 µM (active) in assay [7]; 72.1 µM (active) in assay [8]; 28.6 µM (active) in [9]. Besides, the AC50 with HGF (gene 3082) was 50 µM (active). For the same compound, the outcome in assay [5] and in assay [6] was inactive.

Regarding `NCc1cccc(C2CCN(C(=O)c3ccc(C#Cc4ccccc4F)o3)CC2)c1`, the AC50 in assay [1] is 86.3 µM (active); in [2], 78.9 µM (active); in [9] it was 93.8 µM (active); with HGF (gene 3082) it was 79.5 µM (active). For the same compound, the outcome in assay [3], in assay [4], in [5], in assay [6], in assay [7] and in assay [8] was inactive.

Regarding `CCCCOC(=O)c1ccc(O)cc1`, the result in assay [1], in assay [2], in [3], in assay [4], in assay [5] and in assay [6] was inactive. For the same compound, the compound was called inactive (in [7]; in assay [9]; in the assay with HGF (gene 3082)).

As for `Cc1ccc2oc(CN(Cc3ccccc3)C(=O)Nc3c(F)cc(F)cc3F)c(-c3ccc(Cl)cc3)c2c1`, the concentration at half-maximal activity (AC50) is 5.31 µM (active) in assay [1]; 44.2 µM (active) in assay [2]; 77.2 µM (active) in assay [4]; 44.2 µM (active) in assay [5]; 44.2 µM (active) in assay [9]. Further, the call (in assay [3]; in assay [6]; in assay [7]; in assay [8]; with HGF (gene 3082)) was inactive.

With `CN(C[C@@H](CC[N+]12CCC(C3CCCCC3)(CC1)CC2)c1ccc(Cl)c(Cl)c1)C(=O)c1cc(C(F)(F)F)cc(C(F)(F)F)c1`, the AC50 is 23.4 µM (active) in [1]; 34.2 µM (active) in assay [2]; 60.9 µM (active) in [3]; 91.2 µM (active) in assay [5]; 15.8 µM (active) in assay [6]; 71.9 µM (active) in assay [7]. The results for the AC50 (in [8]; in assay [9]; with HGF (gene 3082)) were 50 µM (active), 67.4 µM (active) and 20 µM (active), respectively. The outcome in assay [4] was inactive.

Consider `Cc1ncc(CO)c(CO)c1O`, for which the call in assay [1], in assay [2], in assay [3], in [4], in assay [5] and in assay [6] was inactive. Further, the compound was classed as inactive (in assay [7]; in assay [9]; in the assay with HGF (gene 3082)).

Regarding `O=C1CCC(C2CCCCC2)CC1`, the result in assay [1], in assay [2], in assay [3], in [4], in assay [5] and in assay [6] was inactive. Further, the compound was classed as inactive (in [7]; in assay [8]; in assay [9]; in the assay with HGF (gene 3082)).

Regarding `O=C=NCCCCCCN=C=O`, the result in [1], in [2], in [3], in assay [4], in [5] and in [6] was inactive. In addition, the outcome (in assay [7]; in [8]; in assay [9]; with HGF (gene 3082)) was inactive.

`CO[C@H]1/C=C/O[C@@]2(C)Oc3c(C)c(O)c4c(O)c(c(/C=N/N5CCN(C)CC5)c(O)c4c3C2=O)NC(=O)/C(C)=C\C=C\[C@H](C)[C@H](O)[C@@H](C)[C@@H](O)[C@@H](C)[C@H](OC(C)=O)[C@@H]1C`: the AC50 in [1] was 1.62 µM (active); in [2], 0.379 µM (active). Besides, the compound was called inactive in [3], in assay [4], in assay [5], in assay [6], in [7] and in assay [9]. The result in the assay with HGF (gene 3082) was inactive.

Turning to `O=c1[nH]sc2ccccc12`, the result in assay [1], in assay [2], in assay [3], in assay [4], in [5] and in assay [6] was inactive. In addition, the outcome (in assay [7]; in assay [8]; in assay [9]; with HGF (gene 3082)) was inactive.

Turning to `CCCOC(=O)c1cc(O)c(O)c(O)c1`, the half-maximal activity concentration (AC50) was 17.9 µM (active) in [1] and 50 µM (active) in assay [9]. The compound was classed as inactive in assay [2], in assay [3], in [4], in assay [5], in assay [6] and in assay [7]. The compound was called inactive (in assay [8]; with HGF (gene 3082)).

In the case of `O=CCCCC=O`, the outcome in assay [1], in [2], in [3], in assay [4], in [6] and in assay [7] was inactive. For the same compound, the result (in assay [8]; in [9]; in the assay with HGF (gene 3082)) was inactive. Also, in assay [5], the concentration at half-maximal activity (AC50) was 0.236 µM (active).
